Experimental data published in PubChem BioAssay AID504339 (National Center for Advancing Translational Sciences (NCATS), 2011).
“And” between values parts separate entries of the source, which are not always exact repeats. Identical values can stand only once. About 17,000 (4.4%) of roughly 390,000 compounds were called active. Inconclusive results (about 8%) are left out. Calls come from the whole dose curve; as a rule, active = well fitted inhibition curve with a large enough effect; inconclusive = small, poorly fitted or top-dose-only effect; inactive = no such curve, though single readings can be large or run the other way. This excerpt belongs to a sample that is enriched for actives. The source holds several records for some structures; these can differ, active in one and inactive in another.

Molecular target: Lysine-specific demethylase 4A (Homo sapiens) (UniProt O75164)
Sequence (O75164 whole entry, looked up, the tested form may be a part): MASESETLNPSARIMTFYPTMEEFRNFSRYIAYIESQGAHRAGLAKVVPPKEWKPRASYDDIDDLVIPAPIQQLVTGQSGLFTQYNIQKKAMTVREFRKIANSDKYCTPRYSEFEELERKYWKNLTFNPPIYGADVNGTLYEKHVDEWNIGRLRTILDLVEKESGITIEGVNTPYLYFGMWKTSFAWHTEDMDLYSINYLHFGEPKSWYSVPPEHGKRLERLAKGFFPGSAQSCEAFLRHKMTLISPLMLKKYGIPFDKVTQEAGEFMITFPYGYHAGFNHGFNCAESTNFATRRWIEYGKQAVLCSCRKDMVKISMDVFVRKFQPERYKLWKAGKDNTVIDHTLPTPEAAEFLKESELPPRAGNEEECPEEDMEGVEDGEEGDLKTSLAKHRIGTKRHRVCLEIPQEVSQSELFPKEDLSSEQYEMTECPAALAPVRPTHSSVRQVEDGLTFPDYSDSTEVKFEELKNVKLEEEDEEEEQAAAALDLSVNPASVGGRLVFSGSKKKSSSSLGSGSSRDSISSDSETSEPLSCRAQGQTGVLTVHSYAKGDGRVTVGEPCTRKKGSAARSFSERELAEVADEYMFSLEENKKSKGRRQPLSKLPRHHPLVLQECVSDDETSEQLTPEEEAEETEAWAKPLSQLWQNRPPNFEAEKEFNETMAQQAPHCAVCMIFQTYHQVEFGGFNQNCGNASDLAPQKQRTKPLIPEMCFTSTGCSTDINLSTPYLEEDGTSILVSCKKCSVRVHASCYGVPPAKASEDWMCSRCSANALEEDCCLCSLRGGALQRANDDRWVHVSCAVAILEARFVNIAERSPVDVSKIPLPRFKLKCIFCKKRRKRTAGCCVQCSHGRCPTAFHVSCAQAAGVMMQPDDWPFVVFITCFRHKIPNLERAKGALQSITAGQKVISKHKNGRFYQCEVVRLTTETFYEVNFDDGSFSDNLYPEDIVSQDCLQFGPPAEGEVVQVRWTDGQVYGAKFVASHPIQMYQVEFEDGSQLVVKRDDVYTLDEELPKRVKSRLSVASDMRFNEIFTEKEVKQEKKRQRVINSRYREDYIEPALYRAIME
Test: qHTS Assay for Inhibitors of JMJD2A-Tudor Domain; note: nearly all actives have a fitted effect of over 50% in size
Conditions: AlphaScreen JMJD2A-Tudor / H3K4me3 peptide binding; series mostly up to 114 µM
% is set by controls: 0 for no effect and ±100 for the full control effect; potency is the fitted concentration of half-maximal effect.

Potency, active:
COc1ccccc1-n1c(-c2cc(-c3ccco3)[nH]n2)n[nH]c1=S 15.8 µM
C=CC1=C(C(=O)O)N2C(=O)[C@@H](NC(=O)/C(=N\OCC(=O)O)c3csc(N)n3)[C@H]2SC1 20 µM
O=C1CN(Cc2ccccc2)S(=O)(=O)c2ccccc21 79.4 µM
Cc1csc(NC(=O)CN2CCCCCC2)n1 1.58 µM
COc1ccc(N2CCN(C(=O)CSc3nc4cc(OC)c(OC)cc4cc3C#N)CC2)cc1 56.2 µM
Nc1ccc(Nc2ccccc2)cc1 39.8 µM
C[C@@H](NC(=O)c1nc[nH]c1C(=O)N1CCN(C(=O)OC(C)(C)C)CC1)c1ccccc1 79.4 µM
CCS(=O)(=O)c1cc([N+](=O)[O-])c(Sc2ccccc2N)s1 44.7 µM
CC(C)(C)C1C/C(=C/c2ccco2)C(=O)/C(=C/c2ccco2)C1 (configuration not stated) 31.6 µM
CC(C)(C)c1ccc(C(=O)CSc2ncn[nH]2)cc1 20 µM
O=C1CSC(=S)N1/N=C/c1ccc(O)c([N+](=O)[O-])c1 20 µM
Cc1cc2c(cc1C)N(C(=O)CN1C(=O)c3ccccc3C1=O)C(C)(C)c1ssc(=S)c1-2 39.8 µM
O=c1nc(NO)ccn1C1CCCO1 (configuration not stated) 8.91 µM
OC(COCc1ccco1)CN1CCN(c2ccccc2)CC1 (configuration not stated) 2.51 µM
O=C(Nc1nc(-c2ccncc2)cs1)C1COc2ccccc2O1 (configuration not stated) 50.1 µM
COc1ccc(N2CCC(CNC(=S)Nc3c(C)cccc3C)C2)cc1 (configuration not stated) 39.8 µM
O=C(CCc1[nH]c2ccccc2c1Sc1ccccc1)N(CCO)CCO 79.4 µM
COc1ccccc1CN1CCN(C(c2ccccc2)c2ccccc2)CC1 50.1 µM

Potency, inactive:
Cc1cccc(N2CCN(C(=O)c3cnc(N4CCCC4)nc3C)CC2)c1C
NC(=O)c1c(Nc2nc3c(F)cccc3s2)sc2c1CCCC2
COc1ccc(NC(=O)Cn2c(=O)cc(C)c3c(C)nn(-c4cccc(Cl)c4C)c32)cc1OC
CCOc1ccc(C(=O)N(Cc2ccc(N(C)C)cc2)C2CCS(=O)(=O)C2)cc1 (configuration not stated)
CCOc1ccc(N(Cc2ccccc2)C(=O)c2nc(S(C)(=O)=O)ncc2Cl)cc1
O=C(Nc1nnc(-c2ccccc2F)s1)c1ccccc1F
COc1ccc(CCNC(=O)CCc2c(C)nc3c(c(C)nn3-c3ccc(C)c(C)c3)c2C)c(OC)c1OC
CCSc1ncc(Cl)c(C(=O)Nc2c(C(=O)c3ccccc3)oc3ccccc23)n1
CCc1cc2c(cc3c(=O)n(CC(=O)NCc4cccc(Cl)c4)nc(CC)n32)s1
Oc1c(C(c2ccc(F)cc2)N2CCN(Cc3ccccc3)CC2)sc2nc(-c3ccco3)nn12 (configuration not stated)
CSc1ncc(C(=O)NCc2ccccc2Cl)c(C(F)(F)F)n1
O=C(NCCN1CCOCC1)Nc1cccc(Cl)c1
O=C(NCCc1csc(-c2ccc(C(F)(F)F)cc2)n1)C(=O)Nc1ccc(F)c(Cl)c1
Cc1ccc(-c2nn3c(=O)cc(CN4CCN(C(=O)Nc5cccc(C(F)(F)F)c5)CC4)nc3s2)cc1
COc1ccccc1C1/C(=C(/O)c2ccc(C)cc2)C(=O)C(=O)N1Cc1ccco1 (configuration not stated)
Cc1ccc(CNC(=O)CCC(=O)N2Cc3ccccc3Oc3ncccc32)cc1
O=C(c1cc(-c2ccc(Cl)cc2)on1)N1CCN(c2ccccc2)CC1
COc1ccc(-n2nnc(-c3nsc(NC(=O)c4ccc(C)c(C)c4)n3)c2C)cc1Cl
CC(=O)Nc1c(C)nn(-c2ccccc2)c1N1CCC(C(=O)Nc2cc(Cl)ccc2C)CC1
CC(Cc1cccs1)N(Cc1ccc(Cl)cc1)C(=O)c1ccncc1 (configuration not stated)
CCOC(=O)C1CCCN(CC(=O)Nc2cc(C)c3c(=O)oc4ccccc4c3n2)C1 (configuration not stated)
Cc1ccc(Cl)cc1NC(=O)CSc1nc2ccccc2nc1Cc1ccccc1
CCCN(CCC)CCCNC(=O)Cn1cc2c(n1)-c1c(oc(C(=O)N3CCCC3)c1C)CC2
Cc1cc(NC(=O)CSc2ncc(C(=O)Nc3ccc(Cl)cc3)c(=O)n2C)no1
CC(C(=O)O)n1cnc2sc3c(c2c1=O)CCCC3 (configuration not stated)
Cc1ccc(NC(=O)CCC(=O)N/N=C/c2ccco2)c(C)c1
O=C(Nc1nc2c(s1)CCCC2)c1ccccc1F
Cc1cc(C(=O)NNC(=S)NC(C)c2ccccc2)cs1 (configuration not stated)
CC(=O)c1ccc(NC(=O)c2nc(-c3ccc(C)cc3)n3c2CCCCC3)cc1
CCOC(=O)c1c(SCC(=O)Nc2cccc(C)c2C)nc(=O)[nH]c1C
O=C(Nc1cc(C(F)(F)F)ccc1Cl)c1nc2ccccc2nc1N1CCCCC1
CC(=O)N1CCCc2ccc(NS(=O)(=O)c3ccc(F)cc3F)cc21
COc1ccc(OC)c(-c2csc(NC(=O)C3=NNC(=O)CC3)n2)c1
CCCCc1nnc(NC(=O)CSc2nc(C)cc(=O)[nH]2)s1
CCCCn1cc(S(=O)(=O)c2ccc(OCC)cc2)c(=O)c2cc(OC)c(OC)cc21
CC1=C(c2ccc(C)c(C)c2)S(=O)(=O)NC1=NCc1ccccc1Cl
CC1CCCN(c2nc3c(S(=O)(=O)c4ccc(C(C)C)cc4)nnn3c3ccsc23)C1 (configuration not stated)
Cc1ccc(CSc2nc3cccnc3n2Cc2ccc(C(=O)NC3CC3)cc2)cc1
O=c1cc(CSc2ncn[nH]2)[nH]c2ccc(F)cc12
COc1cccc(CNS(=O)(=O)c2ccc3c(c2)CC(C)N3C(=O)C2CCC2)c1 (configuration not stated)
Cc1ccc(Nc2nnc(-c3ccc(C)c(S(=O)(=O)N4CCCCC4)c3)c3ccccc23)cc1
O=C(CCC1CCCN(C(=O)c2ccc(F)c(F)c2)C1)N1CCN(c2ccccn2)CC1 (configuration not stated)
O=C(NNC(=O)c1ccc(Cl)nc1)c1ccc(Br)cc1
CCOC(=O)c1ccc(NC(=O)C2CC(=O)NC(=Nc3ccc(C)c(C)c3)S2)cc1 (configuration not stated)
Cc1c(CNC(C)c2ccccc2)c(C(=O)O)c(C)n1Cc1c(F)cccc1Cl (configuration not stated)
Cc1ccc(C(=O)Nc2ccccc2F)cc1S(=O)(=O)N1CCOCC1
COc1ccc(S(=O)(=O)NCc2cccn2Cc2cccc(C)c2)cc1
Cn1c(=O)c2c(ncn2CC(=O)Nc2cccc(C(F)(F)F)c2)n(C)c1=O
CCOC(=O)C1CCCN(C(=O)Cn2ncc3c(C)n(Cc4ccc(F)cc4)c(C)c3c2=O)C1 (configuration not stated)
Cc1cc(C)n2ncc(C(=O)N3CCCC3)c2n1
COc1cccc(CNC(=O)CCc2nc(-c3ccc(C)cc3)no2)c1
CCCCOC(=O)CSc1ncnc2sc3c(c12)CCC(C)C3 (configuration not stated)
Cc1cccc(N=Nc2c(O)[nH]c3ccc(F)cc23)c1
Cc1ccc(C(=O)N2CCc3cc(CNC(=O)c4ccc(Br)cc4)ccc32)cc1
Cc1ccc(NS(=O)(=O)c2cc3c(cc2Br)NC(=O)CO3)cc1C
Cc1cccc(C)c1NC(=S)N1CCCCCC1
O=C(Nc1ccc(Br)cc1)c1ccc(Br)c(S(=O)(=O)NCc2ccccc2)c1
Cn1c(=O)[nH]c(=O)c2c1nc(N1CCN(CCO)CC1)n2CCSc1nc2ccccc2s1
Cn1nc(-c2ccccc2)c(-c2ccccc2)c(C(=O)Nc2ccc(S(N)(=O)=O)cc2)c1=O
COc1cccc(NC(=O)c2ccc3nc(CCc4ccccc4)oc3c2)c1
O=C(CSc1nc(Nc2ccc(F)c(F)c2)c2ccccc2n1)c1ccc(Cl)cc1
CC(=O)c1ccc(NC(=O)CSc2nnc(NC(=O)Nc3ccccc3)s2)cc1
Cc1ccc(C)c(N2CCN(C(=O)Cn3ncn4cccc4c3=O)CC2)c1
COc1ccccc1NC(=O)CSc1oc(-c2ccco2)nc1S(=O)(=O)c1ccc(Br)cc1
O=C(c1ccc2c(c1)N(Cc1ccc(F)cc1)C(=O)c1ccccc1S2(=O)=O)N1CCN(c2ccccn2)CC1
O=C(COc1ccccc1[N+](=O)[O-])NC1CC1
O=C(Nc1cccc2cccnc12)C(F)(F)F
CC(=O)N1CCc2cc(S(=O)(=O)NC(Cc3ccccc3)C(=O)NCc3ccc(C)cc3)ccc21 (configuration not stated)
Cc1nc2ccc(S(=O)(=O)NC(C(=O)NCc3ccccc3Cl)C(C)C)cc2s1 (configuration not stated)
Cc1cc(=O)oc2cc(OCC(=O)N3CCN(c4ccc(F)cc4)CC3)c(Cl)cc12
O=C(Nc1ccc(OC(F)(F)F)cc1)c1cc2c(=O)n3ccccc3nc2s1
Cc1c(OC(C)C(=O)N[C@@H](Cc2ccccc2)C(=O)O)ccc2c3c(c(=O)oc12)CCCC3 (some centres not stated)
Cc1ccc(S(=O)(=O)n2nc(-c3ccc(Cl)cc3)nc2NCc2ccccc2)cc1
CN(C(=O)CN(CCO)CC(=O)N(C)C(C)(C)Cc1ccccc1)C(C)(C)Cc1ccccc1
CCNC(=S)NNC(=O)C1CCN(Cc2ccccc2)CC1
Cc1ccc(C(=O)N/C(=C/c2cccs2)C(=O)NCC2CCCO2)cc1 (configuration not stated)
CCn1cc(C(=O)NCCc2ccccc2)c(=O)c2cc(S(=O)(=O)N3CCCCCC3)ccc21
Cc1ccccc1CSc1nnc(-c2cccnc2)n1N
O=C(NC1CCCCC1)c1ccc2c(c1)N(Cc1ccc(Cl)cc1)C(=O)c1ccccc1S2=O (configuration not stated)
CCOc1ccc(-n2c(C)nc3c(cnn3-c3ccc(C)cc3)c2=O)cc1
CCN1CCN(CCCNC(=O)c2ccc3c(c2)sc2nc(-c4ccc(OC)cc4)cn23)CC1
Cc1ccc(-c2nnc(Nc3cccc(Br)c3)c3ccccc23)cc1S(=O)(=O)NCC1CCCO1 (configuration not stated)

Potency, inactive and 28.2 µM (active):
O=C(c1cc(-c2ccc(F)cc2)on1)N1CCN(c2ccc(F)cc2)CC1

Activity change, negative = inhibition, inactive:
S=c1nc2ccccc2c2nc(-c3cccnc3)[nH]n12 -17.6% [at 11.4 µM]
